The AC50 is the concentration giving half of the maximal activity seen.

“And” between values parts separate entries of the source, which are not always exact repeats. Identical values can stand only once. Hit rate of the full screen: of about 16,000 compounds, about 5,800 (36%) were called active. Roughly 23% stayed inconclusive and do not appear here. Calls come from the whole dose curve; as a rule, active = well fitted curve in the direction sought with a large enough effect; inconclusive = small, poorly fitted or top-dose-only effect, or effect the other way; inactive = no such curve, though single readings can be large or run the other way. The list shows a part of the results. Some structures have more than one record in an assay (separate samples or runs), and their calls can disagree.
% is set by controls: 0 for no effect and ±100 for the full control effect.

Sequence of Cytochrome P450 2C19 (Homo sapiens) (P33261 whole entry, looked up): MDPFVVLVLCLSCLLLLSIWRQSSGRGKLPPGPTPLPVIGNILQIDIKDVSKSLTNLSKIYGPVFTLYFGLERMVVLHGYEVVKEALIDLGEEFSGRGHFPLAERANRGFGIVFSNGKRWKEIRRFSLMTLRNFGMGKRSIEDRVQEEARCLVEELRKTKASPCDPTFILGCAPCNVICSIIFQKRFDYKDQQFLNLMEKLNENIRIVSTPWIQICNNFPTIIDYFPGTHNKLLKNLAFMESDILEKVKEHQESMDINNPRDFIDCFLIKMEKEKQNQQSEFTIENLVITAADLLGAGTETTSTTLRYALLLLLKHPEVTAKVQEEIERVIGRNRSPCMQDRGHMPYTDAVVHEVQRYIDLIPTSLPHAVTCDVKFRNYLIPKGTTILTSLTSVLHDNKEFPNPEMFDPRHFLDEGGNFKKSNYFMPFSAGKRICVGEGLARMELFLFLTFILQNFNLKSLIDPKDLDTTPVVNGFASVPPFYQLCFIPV

The experiment deals with Cytochrome P450 2C19 (Homo sapiens) (UniProt P33261). The experiment is described as follows: Cytochrome panel assay with activity outcomes. The note with it: recombinant CYP, pro-luciferin dealkylation, luminescence, p450-cyp2c19; series mostly up to 57.1 µM; activity, negative = inhibition: at the top concentration. How it is done:
The P450 gene superfamily is involved in the metabolism and clearance of xenobiotics. This assay used various human CYP P450 isozymes to measure the dealkylation of various pro-luciferin substrates to luciferin. The luciferin is then measured by luminescence after the addition of a luciferase detection reagent. Pro-luciferin substrate concentration in the assay was equal to its KM for its CYP P450 isozyme. Inhibitors and some substrates limit the production of luciferin, and decrease measured luminescence.
NCGC Assay Protocol Summary:
1, Reagent, 2 uL, Isozyme and Pro-Luciferin
2, Library compounds, 23 nl, 40 uM to 0.24 nM dilution series
3, Controls, 23 nl, Isozyme specific inhibitor
4, Reagent, 2 uL, NADPH regeneration solution
5, Incubation time, 60 min, Isozyme specific temperature
6, Reagent, 4ul, Detection reagent
7, Incubation time, 20 min, Isozyme specific temperature
8, Detection, 1 sec, ViewLux luminescent read
The luciferase-based P450-GloTM Screening Systems were obtained from Promega (Madison, WI) for CYP 1A2 (V9770), CYP 2C9 (V9790), CYP2 C19 (V9880), CYP 2D6 (V9890), and CYP 3A4 Luciferin-PPXE (V9910) and were adapted for 1,536-well microplates and an automated protocol. The control compounds furafylline for 1A2 (F124), sulfaphenazole for CYP 2C9 (S0758), ketoconazole for CYP 2C19 (K1003), quinidine for 2D6 (Q3625), and ketoconazole for 3A4 (K1003) were purchased from Sigma Aldrich (St. Louis, MO). Recombinant P450 enzymes were obtained from baculovirus constructs expressed in insect cells (BD/Gentest).
Medium-binding white solid Kalypsys plates used. Mixtures kept on ice. 1A2: 10 nM 1A2, 100 uM Luc-ME, 100 mM KPO4; 2C9: 10 nM 2C9, 100 uM Luc-H, 25 mM KPO4; 2C19: 5 nM 2C19, 10 uM Luc-H EGE, 50 mM KPO4; 2D6: 5 nM 2D6, 30 uM Luc-ME EGE, 100 mM KPO4; 3A4: 10 nM, 25 uM Luc-PPXE. All amounts are reflected in their final concentration, working concentration is 2x.
NADPH regeneration solution: 1.3 mM NADP+, 3.3 mM glucose-6-phosphate, 3.3 mM MgCl2, 0.4 U/mL glucose-6-phosphate dehydrogenase for all isozymes, 200 mM KPO4 for 3A4. Mixture prepared at RT but kept on ice during automated run.
RT incubation in auxilliary plate hotel for 1A2, 2D6, and 3A4; 37C for 2C9 and 2C19.
Keywords: P450, CYP1A2, CYP2C19, CYP2C9, CYP2D6, CYP3A4, Luciferase, MLSMR, MLSCN, NIH Roadmap, qHTS, NCGC
Turning to `CCC1=C(C[C@H]2NCCc3ccccc32)C[C@@H]2c3cc(OC)c(OC)cc3CCN2C1`, the activity, negative = inhibition was -23.2% [at 11.4 µM] (inactive).
In the case of `O=C(O)Cc1ccc([N+](=O)[O-])cc1[N+](=O)[O-]`, the activity, negative = inhibition is -28.8% [at 11.4 µM] (inactive).
For `CCOC(=O)[C@@H]1[C@@H]2c3ccccc3-c3ccccc3[C@H]2C[C@H]1O`, the AC50 was 2 µM (active).
In the case of `O[Si@](CCCN1CCCCC1)(c1ccc(F)cc1)C1CCCCC1`, the AC50 entry is “inactive”.
`Cn1c(O)c(C(c2ccccn2)c2c(O)n(C)c(=S)n(C)c2=O)c(=O)n(C)c1=S`: the AC50 result is “inactive”.
For `O=C(Nc1ccccc1)N1CCCC2(CCN(C(=O)Oc3ccccc3)CC2)C1`, the “activity, negative = inhibition” value is -18.6% (inactive).
As for `CC(=O)[C@@H]1CC[C@@H]2[C@@H]3CC=C4C[C@H](OS(=O)(=O)O)CC[C@@]4(C)[C@H]3CC[C@]21C`, the “activity, negative = inhibition” value was -13.8% (inactive).
On the same count and under the same terms, to `CC[C@]1(C2=NCCN2)Cc2ccccc2O1` belongs -24.5% (inactive); to `C[C@H]1CCCC=CC2C[C@H](O)C[C@@H]2[C@H](O)/C=C\C(=O)O1` (some centres not stated), -16.3% (inactive); to `N[C@H](CP(=O)(O)O)C(=O)O`, 27% (inactive).
Turning to `COc1ccc2c(c1OC)C(=O)O[C@H]2[C@H]1c2cc3c(cc2CCN1C)OCO3`, the AC50 was 1.26 µM (active).
Take `CC[C@H]1CN2CCc3cc(OC)c(OC)cc3[C@H]2C[C@@H]1C[C@H]1NCCc2c1[nH]c1ccc(O)cc21`: the “activity, negative = inhibition” value is 34.7% [at 11.4 µM] (inactive).
Regarding `C[C@@H]1[C@@H](C)N1C[C@H](O)Cn1ccnc1[N+](=O)[O-]` (some centres not stated), the activity, negative = inhibition was 3.22% [at 11.4 µM] (inactive).
With `NCC1(CC(=O)O)CCCCC1`, the AC50 result was “inactive”.
For the molecule `c1cc(CCN2CCCCC2)ccn1`, the activity, negative = inhibition was 9.84% [at 11.4 µM] (inactive).
With `CCOC(=O)C1=C(C)OC(N)=C(C#N)C12C(=O)N(C)c1ccccc12` (configuration not stated), the concentration at half-maximal activity (AC50) is 28.2 µM (active).
As to `COc1ccc(OCC(=O)Nc2ccc(Cl)cc2C(=O)c2ccccc2)cc1`, the AC50 was 1 µM (active).
As to `CC[C@@H](CO)Nc1nc(NCc2ccccc2)c2ncn(C(C)C)c2n1`, the “activity, negative = inhibition” value is -21.4% (inactive).
On to `CC(=O)NCCc1c[nH]c2ccccc12`, for which the AC50 was 10 µM (active).
With `C[C@@H](N)Cn1ccc2cc(F)c(Cl)cc21`, the “activity, negative = inhibition” value was -25.1% (inactive).
`CSCC[C@@H](N)P(C)(=O)O`: the activity, negative = inhibition was 29.3% [at 11.4 µM] (inactive).
`CCCN(CCC)C(=O)Cc1c(-c2ccc(Cl)cc2)nc2c(Cl)cc(Cl)cn12`: the “activity, negative = inhibition” value is 16.9% (inactive).
With `O=C(c1ccc(-c2nnc(Nc3ccccc3)c3ccccc23)cc1)N1C[C@H]2C[C@H](C1)c1cccc(=O)n1C2`, the half-maximal activity concentration (AC50) was 8.91 µM (active).
Consider `C[C@H](N)c1cccc(Cl)c1Cl`, for which the “activity, negative = inhibition” value is 26.2% (inactive).
For `C=CCN1CCc2cccc3c2[C@@H]1Cc1ccc(O)c(O)c1-3`, the “activity, negative = inhibition” value is -54% (inactive).
Turning to `c1ccc2c(c1)-c1ccccc1C2N1CC2CCC(CC2)C1`, the activity, negative = inhibition is -44.5% [at 11.4 µM] (inactive).
Turning to `CCN(CC)C(=O)N[C@H]1C[C@H]2c3cccc4[nH]cc(c34)C[C@@H]2N(C)C1`, the “activity, negative = inhibition” value was -1.43% (inactive).
`CN(C)CCC(=O)[C@@]1(O)CC[C@H]2[C@H]3CC=C4C[C@@H](O)CC[C@]4(C)[C@H]3CC[C@]21C`: the “activity, negative = inhibition” value is 13.6% [at 11.4 µM] (inactive).
On to `O=[As](O)(O)c1ccc(N=Nc2ccc(O)cc2)cc1`, for which the activity, negative = inhibition was -12.7% [at 11.4 µM] (inactive).
Same read-out and setting: under `O=C(Oc1ccccc1)N1CCC2(CCN(Cc3ccccc3)CC2)CC1` stands -9.29% (inactive); under `CN(C)CCCc1c[nH]c2ccccc12`, -13.7% [at 11.4 µM] (inactive).
`COc1ccc2c(c1)[C@]13CCCC[C@@H]1[C@H](C2)N(C)CC3`: the AC50 entry was “inactive”.
Consider `COc1cc(-c2ccc(=O)[nH]n2)ccc1OC(F)F`, for which the AC50 is 15.8 µM (active).
Take `C[As+](C)(c1ccc(Br)c([N+](=O)[O-])c1)c1ccc(Br)c([N+](=O)[O-])c1.O=[N+]([O-])O`: the activity, negative = inhibition was 27.9% [at 11.4 µM] (inactive).
On the same count and under the same terms, under `C[C@H]1CN(C2CCC(C#N)(c3ccc(F)cc3)CC2)CC[C@@]1(C(=O)O)c1ccccc1` (some centres not stated) stands -32.5% [at 25.6 µM] (inactive); under `O=S(=O)(NCCO)c1cc[c]([Sb](=[O])([OH])[OH])cc1`, 14.4% [at 11.4 µM] (inactive).
As to `NC(N)=NCCN=C(N)N`, the activity, negative = inhibition was -3.51% [at 11.4 µM] (inactive).
With `C[C@]1(O)CC[C@H]2[C@@H]3[C@@H](O)CC4=CC(=O)CC[C@@]4(C)[C@H]3CC[C@]21C`, the “activity, negative = inhibition” value was 12.3% [at 11.4 µM] (inactive).
Turning to `Cc1ccc(NC(=[OH+])c2cc3ccccc3cc2O)c(C)c1.Cc1ccc(NC(=[OH+])c2cc3ccccc3cc2O)c(C)c1.[Ni]`, the AC50 is 2 µM (active).
As for `CC1CN=C(Nc2cccc3ccccc23)S1` (configuration not stated), the AC50 is 3.98 µM (active).
Consider `COc1cc2c(cc1OC)[C@@]13CCN4CC5=CCO[C@H](CC(=O)O)[C@@H]([C@H]1N2)[C@H]5C[C@H]43`, for which the “activity, negative = inhibition” value is -11.9% [at 11.4 µM] (inactive).
For `CC[C@@]1(O)C(=O)OCc2c1cc1n(c2=O)Cc2cc3ccccc3nc2-1`, the AC50 entry is “inactive and 20 µM (active)”.
With `CCOC(=O)c1ncn2c1[C@H]1CCCN1C(=O)c1cc(OC)ccc1-2`, the AC50 result is “inactive”.
`O=C(O)CN1C(=O)CN=C(c2ccccn2)c2cc(Cl)ccc21`: the “activity, negative = inhibition” value is 33.4% [at 11.4 µM] (inactive).
Turning to `C[C@@H](C(=O)OC1C[C@H]2CC[C@@H](C1)N2C)c1ccc(Br)cc1` (some centres not stated), the “activity, negative = inhibition” value was -8.86% (inactive).
For `CC(C)(C)NC[C@H](O)c1ccccc1Cl`, the “activity, negative = inhibition” value was -21.7% (inactive).
`CN=C(NC#N)NCCSCc1nc[nH]c1C`: the half-maximal activity concentration (AC50) was 31.6 µM (active).

Source of the values: PubChem BioAssay AID1851 (National Center for Advancing Translational Sciences (NCATS), 2009).
